Source: PubChem BioAssay
Only a selection was taken, and hits are over-represented in it overall.
p53null 32C tox = p53 null cell cytotoxicity, permissive temperature | H1299-neo p53 null cells, ATP luminescence, 24 h, 32C | Potency, µM (top dose mostly 46.1 µM), without a hit: top-dose activity change, negative = cytotoxicity, usual class: cytotoxic | hit rate 0.62% among 55,000;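 note: 0% = DMSO only and -100% = full killing by 100 µM tamoxifen; nearly all actives have a fitted effect of over 55% in size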
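Luminescent ATP readout gave cell viability of p53-null H1299-neo cells after a 24 h compound exposure at the permissive 32C. Titrations ran up to 46 uM, and AC50s were fitted with the standard Hill equation.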
GALC G270D act = galactocerebrosidase G270D activity enhancement, cell-based. P54803. 145M-Twi-hGALC-G270D cells (Twitcher mouse brain line with human GALC G270D), HMU-beta-Gal fluorescence, 48 h. Potency, µM (highest dose often 57.5 µM), most hits filed as activators. hit rate 0.1% among 45,000. AID 1159614; note: 0% is about no effect; nearly all actives have a fitted effect of over 65% in size
Target sequence (P54803 whole entry G286D): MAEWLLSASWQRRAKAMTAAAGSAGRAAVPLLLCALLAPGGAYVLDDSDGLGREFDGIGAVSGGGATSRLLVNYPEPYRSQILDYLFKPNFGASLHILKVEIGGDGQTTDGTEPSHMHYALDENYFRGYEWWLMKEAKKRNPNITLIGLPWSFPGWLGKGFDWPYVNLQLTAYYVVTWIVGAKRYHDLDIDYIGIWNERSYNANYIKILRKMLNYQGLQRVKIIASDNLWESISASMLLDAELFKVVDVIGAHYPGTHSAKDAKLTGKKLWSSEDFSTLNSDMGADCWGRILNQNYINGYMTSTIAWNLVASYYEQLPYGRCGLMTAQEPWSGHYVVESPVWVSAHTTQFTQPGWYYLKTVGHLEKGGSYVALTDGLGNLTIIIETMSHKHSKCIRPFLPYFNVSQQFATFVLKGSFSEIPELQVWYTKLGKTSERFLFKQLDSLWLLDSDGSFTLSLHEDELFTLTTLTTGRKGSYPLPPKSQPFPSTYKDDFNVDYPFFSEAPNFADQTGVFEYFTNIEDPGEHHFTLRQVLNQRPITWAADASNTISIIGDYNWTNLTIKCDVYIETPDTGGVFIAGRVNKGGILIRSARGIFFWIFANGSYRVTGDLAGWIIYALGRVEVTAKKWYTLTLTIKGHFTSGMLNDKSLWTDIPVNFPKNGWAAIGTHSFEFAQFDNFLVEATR
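Mutant human GALC (G270D), stably expressed in a Twitcher mouse brain cell line lacking endogenous GALC, is measured in live-treated cells via 6-hexadecanoylamino-4-methylumbelliferyl-β-galactoside hydrolysis (0.1 mM final, pH 5.2) with fluorescent detection.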
FH mod = Identification of activators of human fumarate hydratase by quantitative high-throughput screening; AID 1347055, 2019; Potency, µM (doses to about 79.9 µM), for the others: top-dose activity change, negative = inhibition, usual class: inhibitors; Fumarate hydratase, mitochondrial (Homo sapiens), P07954; hit rate 0.22% among 54,000; FH coupled MDH/diaphorase resazurin fluorescence, 15 min; note: % is set by controls: 0 for no effect and ±100 for the full control effect; the screen sought activators but most active calls are inhibition curves; nearly all actives have a fitted effect of over 45% in size
NTMT1 inhibitor = blocks human N-terminal methyltransferase 1 activity; Q9BV86; NTMT1 MTase-Glo SAH luminescence, purified enzyme; Potency, µM (highest dose often 114 µM), inactives show top-dose activity change, negative = inhibition, hits mostly inhibitors; hit rate 2.5% among 59,000; AID 1645870;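 note: plate controls were DMSO vehicle for no effect and no enzyme for full effect; nearly all actives have a fitted effect of over 65% in size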
p53null 39C kill = kills p53 null cells at the nonpermissive temperature | H1299 p53-null (neo) cells, 39C, ATPlite viability, 24 h | Potency, µM (doses to about 46.1 µM), for the others: at the highest dose activity, negative = cell killing, most hits filed as cytotoxic | hit rate 0.97% among 55,000 | AID 904;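 note: 0% = DMSO only and -100% = full killing by 100 µM tamoxifen; nearly all actives have a fitted effect of over 50% in size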
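Luminescent ATP signal reported cell survival after H1299 lines (neo, p53 null; or p53 A138V) received up to 46 uM compound and 24 hr incubation at 39C.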
The depositor's hits bear a star; i = inactive; ? = inconclusive; . = not tested or not shown; ! = a repeat was not active; [ ] = another dose, or the depositor's remark. Calls come from the whole dose curve; as a rule, active = well fitted curve in the direction sought with a large enough effect; inconclusive = small, poorly fitted or top-dose-only effect, or another doubt; inactive = no such curve, though single readings can be large; an effect the other way counts as inactive or inconclusive. Potency is the fitted concentration of half-maximal effect.

SMILES	p53null 32C tox	GALC G270D act	FH mod	NTMT1 inhibitor	p53null 39C kill
COc1ccccc1-c1cc(Nc2cccc(CS(N)(=O)=O)c2)ncn1	.	.	7%	35µM*	.
Cc1ccc(OCCn2c(CCNC(=O)NC3CCCCC3)nc3ccccc32)cc1	.	.	.	-20%[57.5 µM]	.
COc1cc(/C=C/c2nc(C#N)c(N3CCC(C)CC3)o2)cc(OC)c1OC	-3%	i	-26%	?	-9%
O=C(Nc1ccccc1-c1cn2c(CN3CCNCC3)csc2n1)c1cnc2ccccc2n1	.	.	?	3.5µM*!	.
COc1ccc(-n2ncc3c(NC4CCCC4)ncnc32)cc1	5µM*	i	-27%	-24%	8%
O=C(Nc1ccc(NC(=O)c2cc3ccccc3o2)cc1)c1ccccc1	10%	i	-3%	-2%	10%
O=S(=O)(Nc1ccccc1F)c1ccc(O)c2ncccc12	.	.	.	5%[57.5 µM]	.
CCOC(=O)c1c(-c2ccccc2)oc2ccc(NS(=O)(=O)c3ccccc3)cc12	89%	.	.	.	81%
NC(=O)c1nc(Nc2ccccc2)sc1NC(=O)c1c(F)cccc1F	-2%	i	5%	-6%	8%
CCN(CC)CCNC(=O)c1c(C)[nH]c(/C=C2\C(=O)Nc3ccc(F)cc32)c1C	.	i	13µM*!	35µM*	.
Cc1cc(F)ccc1S(=O)(=O)Nc1cc2c(C(=O)O)c(C)oc2c2ccccc12	10%	i	16µM*	4%	19%
CCCc1oc2ccc(NS(=O)(=O)c3ccc(OCC)cc3)cc2c1C(=O)OCC	39%	i	?	12%	18µM*
CCOc1ccccc1N1CC(c2nc3ccccc3n2CCOc2ccc(C(C)(C)C)cc2)CC1=O (configuration not stated)	?	i	-5%	4%	20µM*
Cc1ccc(NC(=O)CN2C(=O)N/C(=C\c3cccn3-c3ccc(C(=O)NS(C)(=O)=O)cc3)C2=O)cc1	.	.	.	79µM*	.
C[C@H]1CC[C@@]2(OC1)O[C@H]1CC3[C@@H]4CC[C@@H]5C[C@@H](O[C@@H]6O[C@H](CO)[C@@H](O[C@@H]7O[C@@H](C)[C@H](O)[C@@H](O)[C@H]7O)[C@H](O)[C@H]6O[C@@H]6O[C@H](CO)[C@@H](O)[C@H](O)[C@H]6O)CC[C@]5(C)C4CC[C@]3(C)[C@H]1[C@@H]2C (some centres not stated)	.	.	1%[20.6 µM]	7%[12.6 µM]	.
CCSC1=N/C(=C\c2ccc3c(c2)OCO3)C(=O)S1	6%	.	.	.	14%
O=C(O)c1cccc(-n2cccc2/C=C2/C(=O)N(Cc3ccc(F)cc3)C(=O)N2Cc2ccc(F)cc2)c1	.	.	.	79µM*	.
COc1cc2ncnc(Nc3ccc(NC(=O)c4ccccc4)cc3)c2cc1OC	.	.	-9%	16%	.
COc1cccc(C(=O)Nc2nc3c(s2)CCCC3)c1	13µM*	i	-31%	40µM*	5µM*
O=C(Nc1ccccc1)NC1CCS(=O)(=O)C1 (configuration not stated)	7%	.	.	.	0%
CCOc1ccc(CCNC(=O)c2ccc3[nH]c(C)c(C)c3c2)cc1	-5%	i	?	-21%	-2%
Cc1ccc(-n2ncc3c(NC4CCCCC4)ncnc32)cc1C	-16%	i	-5%	18%	-4%
NC[C@@H]1O[C@@H](O[C@@H]2[C@@H](O[C@@H]3O[C@H](CO)[C@@H](O)[C@H]3O)[C@H](O)[C@@H](N)C[C@H]2N)[C@@H](N)[C@H](O)[C@H]1O	.	.	0%[13.5 µM]	2%[12.6 µM]	.
CCOC(=O)c1ccccc1N/C=C/C(=O)c1cccs1	.	.	.	.	16%[1.84 µM]
O=C(c1ccc(F)c(F)c1Nc1ccc(I)cc1F)N1CC(O)([C@@H]2CCCCN2)C1	.	.	-2%	32µM*!	.
SMILES	p53null 32C tox	GALC G270D act	FH mod	NTMT1 inhibitor	p53null 39C kill
CNC(=O)c1ccc(NC(=O)c2nsc3ccccc23)cc1	6.3µM*	i	-8%	40µM*	5µM*
O=C(NCc1cccc(F)c1)c1ccc(NC(=O)c2nsc3ccccc23)cc1	?	i	-7%	45µM*	10µM*
CC(C)(C)OC(=O)N1CCN(c2ccc(NCc3ccc(-c4ccc(C#N)cc4)o3)cc2)CC1	.	.	.	12%	.
COc1cc2c(Nc3ccc(Cl)c(Cl)c3F)ncnc2cc1OCC1C[C@@H]2CN(C)C[C@@H]2C1 (some centres not stated)	.	.	-25%	11µM*	.
COC(=O)C(C)(N)Cc1ccc(O)cc1 (configuration not stated)	.	.	3%[53.3 µM]	.	.
Cc1ccc(-n2ncc3c(NCCCN4CCOCC4)ncnc32)cc1C	-2%	i	-5%	50µM*	-13%
CN(C)CCOc1ccc(-c2nc(-c3ccc4c(c3)CC/C4=N\O)c(-c3ccncc3)[nH]2)cc1	.	.	.	28µM*	.
CN(C)CCN(Cc1ccco1)C(=O)c1oc2ccccc2c1NC(=O)c1cccc(F)c1	5%	?	-19%	?	13µM*
COc1cc(/C=C/c2nc(C#N)c(N3CCCCCC3)o2)cc(OC)c1OC	-8%	i	28µM*	?	-20%
CCS(=O)(=O)c1ncc(Cl)c(C(=O)Nc2ccccc2)n1	61%	i	3%	-7%	20µM*
CCCN(CCC)CCCNC(=O)c1cc2c(=O)n(C)c3ccccc3c2s1	-5%	i	?	50µM*	-17%
C[C@](N)(Cc1ccc(O)c(O)c1)C(=O)O	.	i	?	35µM*	.
Cc1ccccc1NC(=O)Nc1ccc2nc(N3CCN(C)CC3)cc(C)c2c1	2%	i	3%	-3%	-1%
Cc1ccc(NC(=O)c2cnn3c(C)cc(C)nc23)c(C)c1	.	.	.	8%	.
COc1cccc(/C=C/c2nc(C#N)c(NCCc3ccccc3)o2)c1	-3%	i	-15%	?	-20%
COc1ccc(C(=O)Nc2cc(OC)nc(OC)n2)cc1	11µM*	.	.	.	13µM*
Cc1cnc(-c2ccccc2C(F)(F)F)nc1NCc1ccc(-c2cccnc2)cc1	.	.	.	28%	.
CC(=O)Nc1sc2c(c1-c1nc3ccccc3s1)CNC2	.	.	-15%	79µM*!	.
Cc1c(CN2CCC(Nc3ncnc4sc(CC(F)(F)F)cc34)CC2)ccc2c1cc(C#N)n2Cc1cn[nH]c1	.	.	.	4%	.
CC1CCN(c2ccc(-c3cccc(NS(=O)(=O)c4ccc(Cl)s4)c3)nn2)CC1	6.3µM*	.	.	.	10µM*
C=C[C@H]1[C@H](O[C@@H]2O[C@H](CO)[C@@H](O)[C@H](O)[C@H]2O)OC=C(C(=O)OC)[C@H]1CCO	.	.	-2%[53.3 µM]	2%[29.8 µM]	.
O=c1c2cc3c(cc2nc2sc(Nc4ccccc4)nn12)OCO3	10µM*	i	-9%	?	6.3µM*
